# Assay results from ChEMBL document CHEMBL2218924, “A broad activity screen in support of a chemogenomic map for kinase signalling research and drug discovery” (Biochem J, 2013).
# Tests used:
# [1] = biological target: T1, Tyrosine-protein kinase ITK/TSK (Homo sapiens) (UniProt Q08881); conditions: at 10 µM
# T1 sequence (whole entry): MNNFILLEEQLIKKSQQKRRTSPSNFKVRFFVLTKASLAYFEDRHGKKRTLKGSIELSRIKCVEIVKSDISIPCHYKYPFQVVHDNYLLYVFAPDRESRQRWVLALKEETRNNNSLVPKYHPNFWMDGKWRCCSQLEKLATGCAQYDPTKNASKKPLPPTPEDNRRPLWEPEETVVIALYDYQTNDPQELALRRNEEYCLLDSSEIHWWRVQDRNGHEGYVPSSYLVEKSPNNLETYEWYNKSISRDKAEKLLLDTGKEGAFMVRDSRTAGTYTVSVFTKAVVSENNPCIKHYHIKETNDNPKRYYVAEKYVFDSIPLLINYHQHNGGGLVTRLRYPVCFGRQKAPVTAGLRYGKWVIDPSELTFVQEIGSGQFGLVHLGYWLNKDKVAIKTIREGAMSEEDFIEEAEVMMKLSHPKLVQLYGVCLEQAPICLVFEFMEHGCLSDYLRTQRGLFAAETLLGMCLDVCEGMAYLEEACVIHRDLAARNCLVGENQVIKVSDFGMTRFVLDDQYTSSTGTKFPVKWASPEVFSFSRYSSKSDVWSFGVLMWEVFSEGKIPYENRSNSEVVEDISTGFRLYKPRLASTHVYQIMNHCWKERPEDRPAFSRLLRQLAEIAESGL
# [2] = biological target: Tyrosine-protein kinase JAK2 (Homo sapiens) (UniProt O60674); conditions: at 1 µM
# Sequence of Tyrosine-protein kinase JAK2 (Homo sapiens) (O60674 whole entry): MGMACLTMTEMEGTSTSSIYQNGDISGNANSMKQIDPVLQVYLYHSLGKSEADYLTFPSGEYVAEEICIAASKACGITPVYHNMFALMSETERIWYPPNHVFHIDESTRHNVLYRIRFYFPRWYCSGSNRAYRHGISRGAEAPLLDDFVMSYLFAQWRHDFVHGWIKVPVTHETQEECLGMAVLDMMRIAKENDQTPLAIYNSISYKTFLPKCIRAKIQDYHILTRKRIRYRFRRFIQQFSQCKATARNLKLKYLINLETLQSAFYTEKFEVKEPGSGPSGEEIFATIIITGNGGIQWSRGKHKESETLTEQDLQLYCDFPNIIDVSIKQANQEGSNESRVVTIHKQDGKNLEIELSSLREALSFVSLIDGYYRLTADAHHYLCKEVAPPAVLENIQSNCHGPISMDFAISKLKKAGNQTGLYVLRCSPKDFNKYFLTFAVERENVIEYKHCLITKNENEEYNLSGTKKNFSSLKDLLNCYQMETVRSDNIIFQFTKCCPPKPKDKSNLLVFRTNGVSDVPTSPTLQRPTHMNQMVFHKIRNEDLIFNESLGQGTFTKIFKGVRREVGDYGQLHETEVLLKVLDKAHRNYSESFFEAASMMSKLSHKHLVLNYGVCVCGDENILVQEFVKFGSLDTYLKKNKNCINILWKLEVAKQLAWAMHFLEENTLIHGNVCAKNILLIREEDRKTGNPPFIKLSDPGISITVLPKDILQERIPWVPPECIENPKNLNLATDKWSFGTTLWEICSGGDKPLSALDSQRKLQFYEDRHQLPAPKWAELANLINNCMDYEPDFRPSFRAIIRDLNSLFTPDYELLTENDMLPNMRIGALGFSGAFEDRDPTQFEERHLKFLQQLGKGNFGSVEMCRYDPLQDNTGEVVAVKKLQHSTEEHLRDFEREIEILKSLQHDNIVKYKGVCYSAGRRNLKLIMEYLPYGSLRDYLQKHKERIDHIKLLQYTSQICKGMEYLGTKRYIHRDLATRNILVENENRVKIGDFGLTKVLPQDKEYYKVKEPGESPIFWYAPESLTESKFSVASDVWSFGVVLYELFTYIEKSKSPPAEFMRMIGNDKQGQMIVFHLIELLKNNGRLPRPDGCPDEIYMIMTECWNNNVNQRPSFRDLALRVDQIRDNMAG
# [3] = biological target: Tyrosine-protein kinase JAK2 (Homo sapiens) (UniProt O60674); conditions: at 10 µM
# [4] = biological target: T2, Tyrosine-protein kinase JAK3 (Homo sapiens) (UniProt P52333); conditions: at 1 µM
# T2 sequence (whole entry): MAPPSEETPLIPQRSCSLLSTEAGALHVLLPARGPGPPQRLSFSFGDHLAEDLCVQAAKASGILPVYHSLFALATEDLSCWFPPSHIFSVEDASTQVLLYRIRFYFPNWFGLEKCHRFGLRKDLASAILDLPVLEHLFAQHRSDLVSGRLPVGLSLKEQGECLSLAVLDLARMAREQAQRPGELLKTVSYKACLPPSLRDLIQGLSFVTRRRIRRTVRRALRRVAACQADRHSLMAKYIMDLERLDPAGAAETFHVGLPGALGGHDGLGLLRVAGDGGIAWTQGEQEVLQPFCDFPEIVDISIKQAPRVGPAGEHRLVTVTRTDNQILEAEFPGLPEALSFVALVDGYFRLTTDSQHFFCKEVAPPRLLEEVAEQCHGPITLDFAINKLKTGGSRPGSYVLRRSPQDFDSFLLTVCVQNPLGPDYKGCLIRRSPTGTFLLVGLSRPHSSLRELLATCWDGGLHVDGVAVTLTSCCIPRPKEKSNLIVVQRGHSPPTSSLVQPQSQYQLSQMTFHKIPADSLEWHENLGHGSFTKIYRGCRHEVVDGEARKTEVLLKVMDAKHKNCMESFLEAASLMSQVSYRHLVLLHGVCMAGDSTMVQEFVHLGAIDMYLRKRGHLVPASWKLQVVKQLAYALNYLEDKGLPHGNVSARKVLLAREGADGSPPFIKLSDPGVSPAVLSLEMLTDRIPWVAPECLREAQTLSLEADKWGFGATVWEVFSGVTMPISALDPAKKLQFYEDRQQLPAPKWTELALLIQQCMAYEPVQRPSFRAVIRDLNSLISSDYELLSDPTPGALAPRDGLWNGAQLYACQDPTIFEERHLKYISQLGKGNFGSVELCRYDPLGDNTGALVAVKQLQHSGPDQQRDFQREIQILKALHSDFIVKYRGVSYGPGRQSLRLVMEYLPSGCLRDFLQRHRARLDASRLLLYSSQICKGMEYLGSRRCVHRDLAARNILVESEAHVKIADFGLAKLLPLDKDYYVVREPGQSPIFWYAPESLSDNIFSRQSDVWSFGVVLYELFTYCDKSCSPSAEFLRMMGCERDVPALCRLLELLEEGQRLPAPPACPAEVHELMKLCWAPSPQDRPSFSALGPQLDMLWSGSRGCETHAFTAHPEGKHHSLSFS
# [5] = biological target: T2, Tyrosine-protein kinase JAK3 (Homo sapiens); conditions: at 10 µM
# [6] = biological target: Mitogen-activated protein kinase 8 (Homo sapiens) (UniProt P45983); conditions: at 1 µM
# Sequence of Mitogen-activated protein kinase 8 (Homo sapiens) (P45983 whole entry): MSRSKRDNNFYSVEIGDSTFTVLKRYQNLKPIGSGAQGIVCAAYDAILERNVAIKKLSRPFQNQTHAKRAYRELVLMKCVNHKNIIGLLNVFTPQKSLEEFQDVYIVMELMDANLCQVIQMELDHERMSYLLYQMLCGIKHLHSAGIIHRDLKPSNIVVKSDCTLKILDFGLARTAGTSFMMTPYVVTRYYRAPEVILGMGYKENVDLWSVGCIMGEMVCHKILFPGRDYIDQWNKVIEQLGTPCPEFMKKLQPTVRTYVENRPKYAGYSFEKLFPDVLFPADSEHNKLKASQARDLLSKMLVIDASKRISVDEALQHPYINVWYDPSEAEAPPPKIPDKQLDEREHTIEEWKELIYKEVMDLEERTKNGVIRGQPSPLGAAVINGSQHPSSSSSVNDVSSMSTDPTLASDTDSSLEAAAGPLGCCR
# [7] = biological target: Mitogen-activated protein kinase 8 (Homo sapiens) (UniProt P45983); conditions: at 10 µM
# [8] = biological target: Mitogen-activated protein kinase 10 (Homo sapiens) (UniProt P53779); conditions: at 1 µM
# Sequence of Mitogen-activated protein kinase 10 (Homo sapiens) (P53779 whole entry): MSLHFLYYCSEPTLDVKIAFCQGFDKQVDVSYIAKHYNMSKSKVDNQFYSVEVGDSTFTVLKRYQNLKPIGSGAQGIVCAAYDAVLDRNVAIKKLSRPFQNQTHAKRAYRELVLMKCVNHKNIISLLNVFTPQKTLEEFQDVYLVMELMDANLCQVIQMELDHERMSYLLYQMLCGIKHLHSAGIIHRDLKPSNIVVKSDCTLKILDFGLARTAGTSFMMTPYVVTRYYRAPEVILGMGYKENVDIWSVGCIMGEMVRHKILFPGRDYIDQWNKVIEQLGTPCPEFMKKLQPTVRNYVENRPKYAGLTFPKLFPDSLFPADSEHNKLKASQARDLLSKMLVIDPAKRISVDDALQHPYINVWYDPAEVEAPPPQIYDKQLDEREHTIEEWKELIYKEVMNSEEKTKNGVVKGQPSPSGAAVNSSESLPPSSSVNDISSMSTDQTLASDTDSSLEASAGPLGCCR
# [9] = biological target: Mitogen-activated protein kinase 9 (Homo sapiens) (UniProt P45984); conditions: at 1 µM
# Sequence of Mitogen-activated protein kinase 9 (Homo sapiens) (P45984 whole entry, looked up): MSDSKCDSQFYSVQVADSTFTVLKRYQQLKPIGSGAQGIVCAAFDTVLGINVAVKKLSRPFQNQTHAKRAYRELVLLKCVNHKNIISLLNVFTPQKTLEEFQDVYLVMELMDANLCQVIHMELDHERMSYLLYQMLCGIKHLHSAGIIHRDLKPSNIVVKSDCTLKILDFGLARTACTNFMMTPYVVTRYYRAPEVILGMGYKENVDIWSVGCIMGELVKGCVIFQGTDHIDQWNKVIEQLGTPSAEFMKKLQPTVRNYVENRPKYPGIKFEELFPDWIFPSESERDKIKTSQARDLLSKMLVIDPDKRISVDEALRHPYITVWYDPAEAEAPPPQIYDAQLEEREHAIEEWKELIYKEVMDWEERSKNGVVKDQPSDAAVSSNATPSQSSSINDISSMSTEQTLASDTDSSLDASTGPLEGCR
# [10] = biological target: Mitogen-activated protein kinase 9 (Homo sapiens) (UniProt P45984); conditions: at 10 µM
SMILES,residual activity [1],residual activity [2],residual activity [3],residual activity [4],residual activity [5],residual activity [6],residual activity [7],residual activity [8],residual activity [9],residual activity [10]
CC(C)(C)c1nc2c3ccc(F)cc3c3c(=O)[nH]ccc3c2[nH]1,66%,-1%,1%,1%,1%,32%,9%,-2%,–,–
O=C(c1cc2cc(O)ccc2[nH]1)c1cc2cc(O)ccc2[nH]1,16%,–,–,64%,17%,–,–,51%,–,–
c1ccc(-c2cnc(Nc3ccc(OCCN4CCCC4)cc3)s2)cc1,30%,111%,105%,–,–,112%,70%,80%,–,–
N#C/C(=C\c1ccc(O)c(O)c1)C(=O)NCc1ccccc1,104%,–,–,–,–,–,–,–,–,–
CC(C)c1nn(-c2c(Cl)cccc2Cl)c2nc(Cc3ccc(OCCO)cc3)[nH]c(=O)c12,96%,85%,100%,103%,106%,–,94%,81%,99%,86%
Nc1nc(Nc2ccc(S(N)(=O)=O)cc2)nn1C(=O)c1c(F)cccc1F,40%,11%,0%,7%,1%,–,–,51%,102%,48%
Cn1c2ccccc2c2c3c(c4c5ccccc5n(CCC#N)c4c21)CNC3=O,4%,4%,3%,1%,2%,–,31%,7%,–,73%
O=S(=O)(NCCNC/C=C/c1ccc(Br)cc1)c1cccc2cnccc12,100%,–,–,–,–,–,–,–,–,–
CCOC(=O)c1c(C)[nH]c(/C=C2\C(=O)Nc3ccccc32)c1C,99%,92%,100%,–,–,–,–,–,–,–
COc1ccc2c(c1)c(C1=C(c3c[nH]c4ccccc34)C(=O)NC1=O)cn2CCCN(C)C,79%,114%,81%,102%,50%,104%,57%,74%,111%,–
O=c1cc(N2CCOCC2)oc2c1ccc1ccccc12,94%,–,–,100%,108%,103%,87%,–,110%,97%
CCCCc1c(-c2ccc(O)cc2)[nH]c2nccnc12,38%,62%,63%,80%,26%,–,–,56%,97%,98%
COc1cc2ncnc(Nc3cccc(Cl)c3)c2cc1OC,105%,123%,86%,109%,118%,112%,122%,73%,–,–
O=C(Nc1nc2ccccc2n1CCN1CCOCC1)c1cccc([N+](=O)[O-])c1,52%,24%,40%,85%,69%,–,–,–,–,–
CCN(CC)CCNC(=O)c1c(C)[nH]c(/C=C2\C(=O)Nc3ccc(Cl)cc32)c1C,2%,72%,20%,62%,16%,97%,82%,80%,–,–
CSc1nc(-c2ccc(F)cc2)c(-c2ccnc(NC(C)c3ccccc3)c2)[nH]1 (stereo not drawn),53%,–,–,–,–,90%,32%,4%,39%,-6%

SMILES,residual activity [1],residual activity [2],residual activity [3],residual activity [4],residual activity [5],residual activity [6],residual activity [7],residual activity [8],residual activity [9],residual activity [10]
O=c1cc(N2CCNCC2)oc2c(-c3ccccc3)cccc12,93%,–,101%,94%,78%,–,84%,73%,–,97%
CCCC(=O)Oc1ccc2[nH]c(C(=O)c3cc4ccccc4[nH]3)cc2c1,101%,103%,100%,–,–,94%,81%,69%,–,89%
CCCCc1c(-c2ccc(OC)cc2)[nH]c2nccnc12,92%,71%,49%,81%,86%,105%,–,48%,91%,109%
Nc1ncnc2c1c(-c1ccc(Oc3ccccc3)cc1)cn2C1CCCC1,4%,96%,124%,91%,65%,100%,64%,77%,104%,92%
CN(C)S(=O)(=O)c1ccc2c(c1)/C(=C/c1cc3c([nH]1)CCCC3)C(=O)N2,22%,67%,25%,66%,48%,99%,94%,89%,–,–
CC(C)(C)n1nc(Cc2cccc3ccccc23)c2c(N)ncnc21,106%,101%,121%,99%,100%,108%,78%,28%,108%,78%
NC(=O)Nc1sc(-c2ccc(F)cc2)cc1C(N)=O,1%,4%,0%,42%,5%,94%,52%,60%,84%,67%
O=C(CCCc1ccc(-c2ccccc2F)cc1)Nc1ccc(O)cc1,98%,108%,111%,104%,104%,99%,98%,109%,93%,99%
COc1ccc(COc2ccc(Cc3cnc(N)nc3N)cc2OC)cc1,99%,–,–,–,–,–,–,–,–,–
Nc1ncnc2c1cnn2-c1ccccc1,97%,126%,93%,–,–,–,–,78%,–,95%
COc1cc2c(cc1OC)-c1n[nH]c(Nc3cccc(F)c3)c1C2,41%,–,108%,–,114%,–,–,53%,101%,69%
O=C1NC(=O)c2c1c1c3ccccc3[nH]c1n1cncc21,44%,97%,93%,83%,58%,89%,75%,25%,67%,49%
Cn1sc(=O)n(Cc2ccccc2)c1=O,83%,91%,98%,–,–,89%,88%,75%,91%,93%
COc1cc2nccc(Oc3ccc(NC(=S)NC(=O)c4ccccc4C)cc3)c2cc1OC,48%,–,–,86%,92%,95%,78%,69%,–,87%
Nc1ncnc2[nH]nc(Nc3ccc(F)cc3)c12,78%,103%,93%,101%,90%,105%,93%,98%,92%,93%
O=C1NC(=O)C(c2cn(CCCO)c3ncccc23)=C1c1cnccn1,91%,–,–,–,–,–,–,–,–,–
